Screening data: PubChem BioAssay, National Center for Advancing Translational Sciences (NCATS)
Only some compounds are listed: those with a hit (about 5.5% of all), similar ones and a draw of the others.
VP16 counter: Gal4-VP16 reporter inhibition counter-screen; hit rate 3.5% among 310,000; Drosophila S2 Gal4-VP16 UAS-luciferase, luminescence, 20 h; Potency, µM (titrated, usually from 53.6 µM), without a hit: at the top dose activity, negative = inhibition, hits mostly inhibitors; AID 2546;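 further: Gal4-VP16 expression switched on by copper sulfate through the metallothionein promoter; on the % scale 0 is the no-effect control and ±100 the full control effect; nearly all actives have a fitted effect of over 50% in size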
uPA surface inh: inhibitors of cell surface uPA generation; Potency, µM (series often up to 38.3 µM), inactives show at the highest dose activity change, negative = inhibition, actives largely listed as inhibitors; cell surface uPA generation assay, qHTS; hit rate 0.31% among 330,000; active means well fitted inhibition curve with a large enough effect; inconclusive means small, poorly fitted or top-dose-only effect; inactive means no such curve, though single readings can be large or run the other way; tested in mouse RAW 264.7 cells; further: on the % scale 0 is the no-effect control and ±100 the full control effect; nearly all actives have a fitted effect of over 55% in size
Mito fusion yeast: blocks mitochondrial division or promotes mitochondrial fusion. S. cerevisiae fusion-defective mutant growth rescue, CellTiterGlo 48 h. Potency, µM (doses to about 46.1 µM), inactives show at the top dose growth rescue (activation), hits mostly activators. hit rate 0.23% among 320,000. AID 485298; further: % of control where 0% means no effect; nearly all actives have a fitted effect of over 45% in size
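Growth-rescue viability read-out: after 48 h at the non-permissive 37C in glycerol/ethanol YPEG, yeast mitochondrial fusion mutants are measured by CellTiterGlo luminescence; compounds (23 nl pinned per well) restoring growth score as division inhibitors or fusion activators.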
RORg inh: ROR gamma (mouse) transcription inhibition | AID 2551 | Drosophila S2 Gal4-RORgamma UAS-luciferase reporter, 20 h | Potency, µM (doses to about 53.6 µM), for inactives: at the highest dose activity change, negative = inhibition, usual class: inhibitors | hit rate 5.4% among 310,000 | P51450; further: on the % scale 0 is the no-effect control and ±100 the full control effect; nearly all actives have a fitted effect of over 60% in size
Target sequence (P51450 whole entry, looked up, the tested form may be a part): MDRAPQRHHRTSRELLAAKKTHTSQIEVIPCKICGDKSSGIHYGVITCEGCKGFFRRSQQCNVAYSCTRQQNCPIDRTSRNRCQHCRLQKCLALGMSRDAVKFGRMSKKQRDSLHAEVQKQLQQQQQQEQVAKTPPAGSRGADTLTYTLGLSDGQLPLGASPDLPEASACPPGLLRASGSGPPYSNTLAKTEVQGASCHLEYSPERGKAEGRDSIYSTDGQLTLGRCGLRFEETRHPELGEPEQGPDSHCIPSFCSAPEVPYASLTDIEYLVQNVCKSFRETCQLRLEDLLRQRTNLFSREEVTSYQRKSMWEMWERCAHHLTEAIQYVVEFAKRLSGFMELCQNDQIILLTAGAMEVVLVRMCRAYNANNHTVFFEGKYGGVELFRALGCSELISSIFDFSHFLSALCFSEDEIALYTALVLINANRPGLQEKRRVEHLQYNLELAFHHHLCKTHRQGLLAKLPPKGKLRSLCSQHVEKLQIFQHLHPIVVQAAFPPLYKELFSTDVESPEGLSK
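In this cell-based reporter format, copper sulfate (700 uM final) drives Gal4–ROR gamma fusion expression from a metallothionein promoter in Drosophila Schneider cells; compounds preincubated 1 hr, reporter read after 20 hr at ambient temperature.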
BCR signal inh: inhibitors of chronic active B-cell receptor signaling. Potency, µM (series often up to 46.1 µM), inactives show at the highest dose activity change, negative = inhibition, actives largely listed as inhibitors. hit rate 0.05% among 340,000. AID 493014. ABC-DLBCL IkBa-CBG/CBR reporter, luminescence ratio, 4 h; active means well fitted inhibition curve with a large enough effect in the signal ratio, with a control signal flat, not every such curve was filed as active; inconclusive means small, poorly fitted or top-dose-only effect, or effect the other way, or a change in a side signal; the % refers to the signal ratio;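 further: plate controls were basal doxycycline-induced cells for no effect and cells given 10 µM MG132 for full effect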
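Doxycycline induced both beetle luciferases in TMD8 lymphoma cells; IKK-driven degradation limits the IkappaBalpha-fused green signal, while red luminescence normalises for cell number and nonspecific effects. Compounds tested up to 46 uM, 4 hrs.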
Integrin act MD: activators of alpha7 integrin expression for muscular dystrophy; alpha7betagal myoblasts, beta-gal FDG fluorescence, 48 h; Potency, µM (series often up to 38.3 µM), for the others: at the top dose activation, most hits filed as activators; hit rate 0.064% among 350,000;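 further: 100% = response of the positive control SU9516; nearly all actives have a fitted effect of over 60% in size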
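Alpha7betagal+/- myoblasts (passage 13) were plated 16-24 hr, then exposed to compounds (1:260 dilution of DMSO stock) for 48 hours at 37C. After MPER lysis, β-galactosidase reporter activity was read as FDG fluorescence (ex 480/em 540) after 30 minutes.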
Active calls of the source: *; [ ] = remark or other dose. Unless noted, the call rests on the fitted dose curve; in most records, active means well fitted curve in the direction sought with a large enough effect; inconclusive means small, poorly fitted or top-dose-only effect, or another doubt; inactive means no such curve, though single readings can be large; an effect the other way counts as inactive or inconclusive. Potency means the concentration at half of the fitted maximal effect.

How did COc1ccccc1/C=N/NC(=O)C(C)Cn1cnc2ccccc21 (centres undefined) do in these assays?
VP16 counter: 5.9%; uPA surface inh: 10.7%; Mito fusion yeast: -2.6%; RORg inh: 11.2µM*; BCR signal inh: -9.4%; Integrin act MD: 8.5%

How did CCCN(CC1CC1)C(=S)Nc1ccc(Oc2ccccc2)cc1 do in these assays?
VP16 counter: 8.91µM*; uPA surface inh: -2.4%; Mito fusion yeast: 25.4%; RORg inh: 12.6µM*; BCR signal inh: 0.4%; Integrin act MD: -30.7%

How did Cc1ccc2c(CC(=O)Nc3ccc4nc(N5CCOCC5)sc4c3)coc2c1 do in these assays?
Integrin act MD: 16.3%

Results for O=C(NCC(c1ccco1)N1CCCCC1)c1ccc([N+](=O)[O-])s1 (centres undefined) ?
uPA surface inh: -10.3%; BCR signal inh: 5.5%; Integrin act MD: -28.4%

Results for CC(=O)Nc1cccc(C(=O)OCc2csc(CC(=O)Nc3ccccc3C)n2)c1 ?
uPA surface inh: 1.9%; Mito fusion yeast: 5.5%; BCR signal inh: -0.5%; Integrin act MD: 16.6%

How did COc1ccc(/C=C(\NC(=O)c2ccccc2)C(=O)N/N=C/c2sccc2C)cc1 do in these assays?
VP16 counter: 22.4µM*; uPA surface inh: -1.7%; Mito fusion yeast: -9.2%; RORg inh: 11.2µM*; BCR signal inh: -0.2%; Integrin act MD: 0.5%

What do the screens show for `c1ccc(Nc2nc(N3CCCC3)nc(N3CCOCC3)n2)cc1`?
uPA surface inh: 12.7%

How did CC(=O)N1CCN(c2ccc(Oc3ccc([N+](=O)[O-])c(C(F)(F)F)c3)cc2)CC1 do in these assays?
VP16 counter: 7.08µM*; uPA surface inh: -6.7%; Mito fusion yeast: 15.1%; RORg inh: inconclusive; BCR signal inh: -1.7%; Integrin act MD: -43.2%

Results for COc1ccccc1/C=C/C(=O)Oc1cccc2cccnc12 ?
VP16 counter: 5.62µM*; uPA surface inh: -2.0%; Mito fusion yeast: 0.2%; RORg inh: 3.16µM*; BCR signal inh: inconclusive; Integrin act MD: -12.8%

What do the screens show for `CCOc1ccc(C2(C)NC(=O)N(CCN(C)C)C2=O)cc1` (centres undefined)?
VP16 counter: -6.5%; uPA surface inh: -1.4%; Mito fusion yeast: -0.5%; RORg inh: -6.8%; BCR signal inh: 0.4%; Integrin act MD: 24.3%

Results for O=C(c1ccco1)N1N=C(C2CCCCC2)CC1(O)C(F)(F)F (centres undefined) ?
VP16 counter: 5.2%; uPA surface inh: -3.4%; Mito fusion yeast: 4.1%; RORg inh: 8.2%; BCR signal inh: 4.0%; Integrin act MD: -13.5%

What do the screens show for `COc1ccc(-c2nn(-c3ccccc3)cc2/C=N/N=C(N)N)cc1OC`?
VP16 counter: -6.8%; uPA surface inh: 3.8%; Mito fusion yeast: -0.4%; RORg inh: 25.1%; BCR signal inh: inconclusive; Integrin act MD: -51.4%

Results for CC(=O)N1c2ccc(S(=O)(=O)NCc3ccc(Cl)cc3)cc2CC1C (centres undefined) ?
BCR signal inh: -1.0%

Results for CCCCN1CNC(=S)N(Cc2ccccc2)C1 ?
VP16 counter: 5.62µM*; uPA surface inh: -2.3%; Mito fusion yeast: -5.6%; RORg inh: 3.98µM*; BCR signal inh: -2.2%; Integrin act MD: 21.0%

What do the screens show for `CSc1ccc(/C=N/NC(=O)c2ccc(O)cc2)cc1`?
VP16 counter: 2.24µM*; uPA surface inh: -5.2%; Mito fusion yeast: -1.7%; RORg inh: 0.562µM*; BCR signal inh: inconclusive; Integrin act MD: 17.2%

Results for CC(C)c1ccc(OC(=O)c2ccc3c(=O)n4c(nc3c2)CCC4)cc1 ?
uPA surface inh: 6.3%; Mito fusion yeast: 23.0%; BCR signal inh: 18.1%; Integrin act MD: 8.6%

Results for Cc1ccc2nc(-c3ccc4c(c3)OCCO4)cc(C(=O)O)c2c1 ?
VP16 counter: 7.2%[0.365 µM]; uPA surface inh: -12.6%; Mito fusion yeast: 0.2%; RORg inh: 5.01µM*; BCR signal inh: inconclusive; Integrin act MD: 1.0%
